The list is not random: actives were taken first. Their share in the collection is about 2.9%.
Candida biofilm = kills Candida albicans biofilms; C. albicans biofilm + clotrimazole, Alamar Blue; inhibition, % at 6 µM; 0.14% of 85,000 active; AID 834;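 active = inhibition above 20%; inactive = inhibition below 20%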;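 note: preformed 24 hr biofilms exposed to compound for 48 hr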
ERb coact inh = ER-beta (human) coactivator binding inhibition | Q92731 | TR-FRET ER-beta LBD / SRC1-Cy5 peptide binding; receptor agonist-loaded with 1 µM estradiol | inhibition, % at 25.6 µM | 1.3% of 86,000 active;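 active = compounds whose percent inhibition of the receptor-coactivator binding signal exceeds about 50% in the single-dose screen, limit read from the data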
Target sequence (Q92731 whole entry, looked up, the tested form may be a part): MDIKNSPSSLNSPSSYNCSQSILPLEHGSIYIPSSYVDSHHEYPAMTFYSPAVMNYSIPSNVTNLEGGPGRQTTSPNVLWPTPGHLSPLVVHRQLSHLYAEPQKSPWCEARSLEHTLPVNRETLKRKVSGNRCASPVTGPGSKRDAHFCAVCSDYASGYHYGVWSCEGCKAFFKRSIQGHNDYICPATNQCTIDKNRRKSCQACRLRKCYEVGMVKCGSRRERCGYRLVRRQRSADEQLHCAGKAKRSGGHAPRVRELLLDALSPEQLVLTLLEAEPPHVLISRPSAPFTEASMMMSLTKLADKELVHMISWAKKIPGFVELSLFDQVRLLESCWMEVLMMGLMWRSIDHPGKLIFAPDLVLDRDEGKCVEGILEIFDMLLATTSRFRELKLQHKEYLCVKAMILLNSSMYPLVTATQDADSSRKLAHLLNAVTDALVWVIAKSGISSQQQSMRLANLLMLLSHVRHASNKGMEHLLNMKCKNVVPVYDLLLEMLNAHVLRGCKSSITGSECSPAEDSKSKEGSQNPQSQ
Smad3 FoxH1 inh = inhibitors of human Smad3 transcription factor binding | inhibition, % at 25 µM | TR-FRET Smad3/Dy647-FoxH1 peptide binding, europium anti-His | 0.29% of 88,000 active;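 active = compounds that reduce the energy-transfer binding signal between the protein and its labelled peptide by more than half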
ERa coact pot = enhances coactivator binding to human estrogen receptor alpha. coactivator binding (% of control), % at 25.6 µM. 1.3% of 86,000 active. AID 639. TR-FRET ERalpha-LBD/SRC-Cy5 coactivator binding, 2 h; 100 = basal binding, no effect; in the data active = activity above about 200%;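 note: binding measured in presence of low estradiol as agonist stimulus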
HePTP inh = human HePTP phosphatase inhibition; recombinant HePTP phosphatase activity, OD absorbance; AID 521; 0.64% of 110,000 active; P35236; inhibition, % at 20 µM; in the data active = inhibition above about 50%
ERa SRC1 inh = ER-alpha (human) coactivator binding inhibition; P03372; TR-FRET ER-alpha LBD / SRC-1 peptide, estradiol-bound; inhibition, % at 25.6 µM; 1.7% of 86,000 active; in the data active = inhibition above about 50%
Of the large screens only hits and unclear results are named; the others gave an inactive call; [ ] = remark or other dose.

Cc1ccccc1N(C=O)C(=O)C1C(C)C2C=CC1C21CC1 (stereo not drawn)	HePTP inh 105 (no result: Candida biofilm, ERb coact inh, Smad3 FoxH1 inh, ERa coact pot, ERa SRC1 inh)
CCCCNc1cc(=O)oc2ccccc12	none (no result: HePTP inh)
CCOC(=O)c1c(NC(=O)C2CCCO2)sc(C(=O)OC(C)(C)C)c1C (stereo not drawn)	none (no result: HePTP inh)
Nc1ccc(S(=O)(=O)c2ccc(NC(=O)c3cccnc3)cc2)cc1	Smad3 FoxH1 inh 57 (no result: Candida biofilm, ERb coact inh, ERa coact pot, HePTP inh, ERa SRC1 inh)
O=C(/C=C/c1ccco1)/C=C/c1ccc(-c2ccc(Cl)c(Cl)c2)o1	HePTP inh 102 (no result: Candida biofilm, ERb coact inh, Smad3 FoxH1 inh, ERa coact pot, ERa SRC1 inh)
COc1ccc(C(=O)Nc2ccc(N3CCCC3)cc2)cc1	Candida biofilm 80, ERa SRC1 inh 84[fluorescence artefact?] (no result: HePTP inh)
COc1ccc2[nH]c(=O)c(-c3noc(-c4ccccc4)n3)cc2c1	ERb coact inh 61[fluorescence artefact?], ERa SRC1 inh 69[fluorescence artefact?] (no result: HePTP inh)
Cc1ccc(C(=O)c2coc3c2C(=O)c2ccccc2C3=O)cc1	none (no result: Candida biofilm, ERb coact inh, Smad3 FoxH1 inh, ERa coact pot, ERa SRC1 inh)
COc1cc(/C=N/NC(=S)Cc2ccccc2)cc(OC)c1OC	HePTP inh 104 (no result: Candida biofilm, ERb coact inh, Smad3 FoxH1 inh, ERa coact pot, ERa SRC1 inh)
CC1(C)Cc2c(c(-c3ccco3)[nH]c(=O)c2C#N)CS1	ERb coact inh 62[fluorescence artefact?]
COc1ccc(-n2c(CCN3C(=O)c4ccccc4C3=O)nc3ccccc3c2=O)cc1	none (no result: Candida biofilm, ERb coact inh, Smad3 FoxH1 inh, ERa coact pot, ERa SRC1 inh)
Cc1onc(-c2c(Cl)cccc2Cl)c1C(=O)Nc1ccc(S(=O)(=O)Nc2nccs2)cc1	none (no result: Candida biofilm, ERb coact inh, Smad3 FoxH1 inh, ERa coact pot, ERa SRC1 inh)
O=C(O)C1CC(O)CN1C(=O)Oc1ccccc1 (stereo not drawn)	HePTP inh 105 (no result: Candida biofilm, ERb coact inh, Smad3 FoxH1 inh, ERa coact pot, ERa SRC1 inh)
Nc1n[nH]c(N)c1N=Nc1ccccc1F	HePTP inh 103 (no result: Candida biofilm, ERb coact inh, Smad3 FoxH1 inh, ERa coact pot, ERa SRC1 inh)
O=C(c1ccccc1F)N1CCN(S(=O)(=O)c2ccc(S(=O)(=O)N3CCCCC3)cc2)CC1	ERa SRC1 inh 66[fluorescence artefact?]
O/N=C\c1ccc(-c2ccc(Cl)c(Cl)c2)o1	none (no result: Candida biofilm, ERb coact inh, Smad3 FoxH1 inh, ERa coact pot, ERa SRC1 inh)
CC(=O)NC1=NC(=O)/C(=C\c2ccc(-c3ccc(C(=O)O)cc3)o2)S1	HePTP inh 104 (no result: Candida biofilm, ERb coact inh, Smad3 FoxH1 inh, ERa coact pot, ERa SRC1 inh)
Cc1ccnc(SCC(=O)Nc2oc(-c3ccccc3)c(-c3ccccc3)c2C#N)n1	none
CCC(CC)C(=O)NCCc1cc2c(C)ccc(C)c2[nH]c1=O	ERa SRC1 inh 54[fluorescence artefact?]
COc1cc(NCCCCCCCN)c2ncccc2c1	ERa SRC1 inh 78[fluorescence artefact?] (no result: HePTP inh)
Cc1cc(C)nc(Nc2ccc(N3CCOCC3)cc2)n1	none (no result: Candida biofilm, ERb coact inh, Smad3 FoxH1 inh, ERa coact pot, ERa SRC1 inh)
CC(=O)Nc1nonc1-c1nc2ccccc2n1Cc1ccccc1	none (no result: Candida biofilm, ERb coact inh, Smad3 FoxH1 inh, ERa coact pot, ERa SRC1 inh)
COc1cccc(=O)c2c(C)n(C)c(C)c12	ERb coact inh 51[fluorescence artefact?]
CCN1CCc2c(C#N)c(NCc3ccccc3)nc(N(CC)CC)c2C1	ERa coact pot 675[fluorescence artefact?]
CCOC(=O)c1ccc(NC(=O)CSc2nc(C)cc(=O)[nH]2)cc1	ERb coact inh 84[fluorescence artefact?], ERa SRC1 inh 90
COc1ccc(C(=O)Nc2cc(C(F)(F)F)cc(C(F)(F)F)c2)cc1	HePTP inh 104 (no result: Candida biofilm, ERb coact inh, Smad3 FoxH1 inh, ERa coact pot, ERa SRC1 inh)
O=C(CCn1nnc2ccccc21)Nc1nnc(-c2ccccc2F)s1	ERa coact pot 248
COc1ccc(Br)cc1C(=O)Nc1ccc(-c2nc3ccccc3o2)cc1	none (no result: Candida biofilm, ERb coact inh, Smad3 FoxH1 inh, ERa coact pot, ERa SRC1 inh)
Cc1cccc(OCC(=O)Nc2nonc2NC(=O)COc2cccc(C)c2)c1	ERb coact inh 52[fluorescence artefact?], ERa SRC1 inh 72[fluorescence artefact?] (no result: HePTP inh)
CCCCCSc1nc2c(cnn2-c2ccccc2)c(=O)[nH]1	ERa coact pot 283[fluorescence artefact?]
O=C(Nc1ccc2nn(-c3ccccc3)nc2c1)c1cccc(I)c1	none (no result: Candida biofilm, ERb coact inh, Smad3 FoxH1 inh, ERa coact pot, ERa SRC1 inh)
CC(C)Sc1nc2c(cnn2-c2ccccc2)c(=O)[nH]1	none
CCOC(=O)c1sc(NC(=O)C2CCCO2)c(C(=O)OCC)c1C (stereo not drawn)	ERa SRC1 inh 57
CCOc1ccc(Nc2cc(=O)oc3ccccc23)cc1	ERa coact pot 256 (no result: HePTP inh)
O=C(Nc1ccc(N2CCCC2)cc1)c1ccc(Br)o1	ERb coact inh 68[fluorescence artefact?], ERa SRC1 inh 59[fluorescence artefact?]
Cc1cc(C)cc(OCC(=O)Nc2ccc(F)cc2)c1	none (no result: HePTP inh)
CCOC(=O)CSc1nc(-c2ccccc2)cc(-c2ccccc2)n1	none (no result: Candida biofilm, ERb coact inh, Smad3 FoxH1 inh, ERa coact pot, ERa SRC1 inh)
O=C(Nc1nc(-c2nc3ccccc3s2)cs1)C1CC1	none
CCC(CO)N=Cc1c(O)n(-c2c(Cl)cccc2Cl)c2ccccc12 (stereo not drawn)	none (no result: Candida biofilm, ERb coact inh, Smad3 FoxH1 inh, ERa coact pot, ERa SRC1 inh)
Cc1ccc(NC(=O)CN2C(=O)S/C(=C\c3ccc(-c4cccc(C(=O)O)c4C)o3)C2=O)cc1	ERa coact pot 250[fluorescence artefact?] (no result: HePTP inh)
Cc1ccc(C)c(NC(=O)Cn2nc(C)c3ccccc3c2=O)c1	ERa coact pot 296[fluorescence artefact?]
